Screening data from PubChem BioAssay.
HepG2 viability: counter-screen for TGF-b inhibitors: cytotoxicity in HepG2 cells; 410,000 compounds, 0.76% hits; AID 588856; HepG2 CAGA-GFP viability, ATP luminescence, 18 h; Potency, µM (highest dose often 46.1 µM), for inactives: at the highest dose activity change, negative = cytotoxicity, actives largely listed as cytotoxic
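HepG2 CAGA-GFP cells (1000/well, DMEM with 1% FBS) received compound, then TGF-beta at 500 pg/mL final, and were incubated 18 hours at 37 degrees C. Viability was read by CellTiter-Glo luminescence. Media-only wells were set as complete cell-killing and DMSO as no toxicity.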
KB-V1 MDR tox: KB-V1 MDR subline cytotoxicity; 400,000 compounds, 3.4% hits; Potency, µM (titrated, usually from 46.1 µM), actives largely listed as cytotoxic; KB-V1 MDR cells viability, CellTiter-Glo, 72 h; note: % is set by controls: 0 for no effect and ±100 for the full control effect; nearly all actives have a fitted effect of over 60% in size
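KB-V1 cells (P-gp-expressing MDR subline of KB-3-1) in phenol-red-free DMEM with 10% FBS were exposed to library compounds over a concentration series for 72 h at 37 degrees C. Viability read by CellTiter-Glo luminescence; concentration-effect curves fitted after normalization.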
HT1080 IDH1KD tx: HT-1080 IDH1 knockdown cell toxicity (counter line). HT-1080 IDH1 knockdown viability, ATP luminescence, 48 h. 360,000 compounds, 2% hits. AID 686971. Potency, µM (titrated, usually from 46.1 µM), inactives show top-dose activity, negative = toxicity, most hits filed as cytotoxic;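 note: 0% = DMSO wells and -100% = cell-free medium wells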
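Cytotoxicity counter-line: IDH1KD HT-1080, 48 h, CellTiter-Glo. Curves classed by r2, magnitude and activity.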
KB-3-1 cytotox: kills parental KB-3-1 adenocarcinoma cells; Potency, µM (highest dose often 46.1 µM), hits mostly cytotoxic; 400,000 compounds, 1.4% hits; KB-3-1 viability, CellTiter-Glo ATP luminescence, 72 h; note: % is set by controls: 0 for no effect and ±100 for the full control effect; nearly all actives have a fitted effect of over 60% in size
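Cells are dispensed, compounds pinned in, plates held at 37 °C for 72 h, then CellTiter-Glo is added and luminescence read after 10 minutes. Cell line: parental KB-3-1 in phenol-red-free DMEM, 10% FBS.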
TGFb inhibitor: TGF-b pathway inhibition. 410,000 compounds, 1.2% hits. HepG2 CAGA-GFP TGF-b/SMAD3 reporter, GFP fluorescence, 18 h; TGF-beta stimulated, 500 pg/mL final. Potency, µM (top dose mostly 46.1 µM), for the others: top-dose activity, negative = inhibition, most hits filed as inhibitors. AID 588855; note: % is set by controls: 0 for no effect and ±100 for the full control effect; nearly all actives have a fitted effect of over 65% in size
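Read-out: total well GFP (ex488/em500-530) summed from mean per-cell fluorescence. Cells: HEPG2 CAGA-GFP, 1% FBS DMEM, 18 h at 37 degrees C with 500 pg/mL final TGF-beta. Unstimulated wells served as the full-inhibition control; stimulated DMSO wells = 0%.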
HT1080-NT tox: kills 2HG-producing HT-1080-NT fibrosarcoma cells. HT-1080-NT fibrosarcoma viability, CellTiter-Glo ATP luminescence, 48 h. Potency, µM (highest dose often 46.1 µM), for the others: top-dose activity, negative = less viability, actives largely listed as cytotoxic. 360,000 compounds, 1.6% hits. AID 686970;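 note: NT is the 2HG producing partner of a matched IDH1 knockdown line; 0% = DMSO-treated cells and -100% = media-only wells without cells; nearly all actives have a fitted effect of over 55% in size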
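Viability of the 2HG-overproducing fibrosarcoma line after 48 hours of compound exposure at 37 degrees C was determined by luminescence with CellTiter-Glo, and concentration-effect curves were then fitted and categorized.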
Active calls of the source: *; i = inactive; ? = inconclusive; . = no result given. Sampled rows, rich in hits. Any-hit rate of the full collection: about 6.6%. Calls come from the whole dose curve; as a rule, active = well fitted curve in the direction sought with a large enough effect; inconclusive = small, poorly fitted or top-dose-only effect, or another doubt; inactive = no such curve, though single readings can be large; an effect the other way counts as inactive or inconclusive. Potency is the fitted concentration of half-maximal effect.

SMILES | HepG2 viability | KB-V1 MDR tox | HT1080 IDH1KD tx | KB-3-1 cytotox | TGFb inhibitor | HT1080-NT tox
Cc1ccc(C)c(N2CCN(C(=O)CCc3c(C)nn(-c4ccc(N5CCCC5)nn4)c3C)CC2)c1 | -36% | . | . | . | 13µM* | .
CCc1ccc(-n2c(=O)c3c4c(sc3n(CC(=O)N3CCCCC3CC)c2=O)CCC4)cc1 (stereo not drawn) | -3% | i | . | i | -11% | .
CCOC(=O)C1=C(C)N(c2ccccc2)C(=O)NC1c1cccc([N+](=O)[O-])c1 (stereo not drawn) | 1% | 21µM* | -3% | i | 0% | 0%
CCn1c(C)nc2cc(S(=O)(=O)N3CCCCC3)ccc21 | -21% | i | -7% | i | -9% | -6%
N#Cc1nc(-c2ccc(OCc3ccccc3)cc2)oc1NCc1cccnc1 | 6% | i | -19% | i | 21% | -14%
CCOc1ccccc1N1CCN(CC(=O)N(C)CC(=O)Nc2ccccc2CC)CC1 | -72% | i | -3% | i | -7% | 1%
COc1ccc(C(=O)Nc2nc3ccc(OC)cc3s2)cc1 | -23% | i | -14% | i | -4% | -24%
O=C(c1cccc(C(F)(F)F)c1)N1CCC(O)(CS(=O)(=O)Cc2ccccc2Cl)CC1 | -16% | 16µM* | 3% | i | -3% | -2%
CCCCN(CC)S(=O)(=O)c1ccc(C(=O)Nc2nnc(-c3cccs3)o2)cc1 | 17% | ? | 8.2µM* | 8.2µM* | -18% | ?
CC1=Nc2cc(C(=O)NCCCOC(C)C)ccc2Sc2ccccc21 | 1% | ? | 8.2µM* | ? | -16% | ?
Cc1cc(C)cc(C(=O)NCCc2csc(-c3ccc(C(F)(F)F)cc3)n2)c1 | 0% | . | . | . | -3% | .
Cc1c(Cl)cccc1-n1ncc(C(=O)NC2CCCCC2)c1C1CCN(C(=O)OC(C)(C)C)CC1 | -12% | i | . | i | -8% | .
COc1ccccc1Nc1c2c(nc3ccc(NC(=O)c4cccc(F)c4)cc13)CCCC2 | -107% | i | . | 21µM* | ? | .
CCn1c(=O)c(=O)[nH]c2cc(C(=O)NC3CCCc4ccccc43)ccc21 (stereo not drawn) | -11% | i | ? | 10µM* | 11% | ?
CCC(=O)c1ccc(OCc2ccccc2)c(OC)c1 | 1% | ? | 6% | i | -28% | 5%
CC1CC(N(C(=O)c2ccccc2Cl)c2ccccc2)c2ccccc2N1 (stereo not drawn) | 1% | ? | 23µM* | ? | -7% | 23µM*
O=C(c1ccc(S(=O)(=O)c2cccc(Cl)c2)c([N+](=O)[O-])c1)N1CCN(Cc2ccccc2)CC1 | 3% | ? | ? | ? | ? | 8.2µM*
CCCCN1C(=O)C(=O)c2cc(Cl)ccc21 | -86% | ? | 21µM* | ? | 13µM* | 26µM*
CN(C)CCC(=O)c1cccc(Br)c1 | 11µM* | i | -7% | i | 14µM* | -17%
CCN(CC)c1ccc(NC(=O)c2ccccc2)cc1S(=O)(=O)Nc1ccccc1OC | 2% | 15µM* | -20% | i | -14% | -2%
CCCCCn1c(CCCNC(=O)c2cccc(C)c2)nc2ccccc21 | -106% | i | . | i | ? | .
CCOCCCN1C(=O)CN(C2CCCCCC2)C(=O)C1c1ccc(OCC)c(OC)c1 (stereo not drawn) | 1% | . | . | . | -15% | .
O=S(=O)(c1cccc(Cl)c1)c1nnn2c1nc(NCc1ccc3c(c1)OCO3)c1sccc12 | -1% | ? | . | i | -9% | .
COc1ccc(NC(=O)N2CCN(c3cc(-c4noc(C)n4)ccc3C)CC2)c(OC)c1 | -22% | i | . | i | -26% | .
O=C(NC1CCCC1)C(c1ccsc1)N(Cc1ccccc1)C(=O)Cc1cccs1 (stereo not drawn) | 11% | 4.6µM* | -14% | i | ? | 3%
SMILES | HepG2 viability | KB-V1 MDR tox | HT1080 IDH1KD tx | KB-3-1 cytotox | TGFb inhibitor | HT1080-NT tox
COc1ccccc1Cn1c(C)c(C(=O)NCc2ccc3c(c2)OCCO3)sc1=O | -9% | ? | 1% | i | -4% | 3%
Cc1ccc(NS(=O)(=O)c2ccc(NC(=O)CSc3ccc(Cl)cc3)cc2)c(C)c1 | -19% | i | ? | ? | -20% | 16µM*
CCOC(=O)c1cnc(SC)nc1Nc1cccc(F)c1 | 6% | 15µM* | -1% | i | -7% | 8%
Cc1ccc(-c2nc3sc(CCNC(=O)c4ccc(F)c(F)c4)c(C)n3n2)cc1 | -28% | i | . | i | -29% | .
COc1ccc2nc(NC(=O)c3cnccn3)sc2c1 | -42% | ? | 7.9µM* | i | 6% | 11µM*
COc1ccc(C(=O)N=c2sc3c(C)ccc(OC)c3n2C)cc1 | -20% | 5.8µM* | 16% | 9.2µM* | -8% | -1%
COc1ccc(OCc2cc(-c3ccc(Cl)cc3)no2)cc1 | -10% | i | 20% | i | -5% | ?
Cc1ccn2c(Nc3ccc(C(C)C)cc3)c(-c3cccs3)nc2c1 | -35% | i | . | i | -10% | .
Cc1cc(-c2csc3nc[nH]c(=S)c23)cc(C)c1C | 10% | ? | 15µM* | ? | ? | 16µM*
CCCn1c2ccccc2c2cnn(CC(=O)NCCc3cc(OC)ccc3OC)c(=O)c21 | -25% | i | . | i | ? | .
N#Cc1nc(-c2ccc(OCc3ccccc3)cc2)oc1NCCCn1ccnc1 | -12% | 23µM* | 18% | ? | -5% | 0%
